Hit rate of the full screen: of about 16,000 compounds, about 4,000 (25%) were called active. Another 26% or so got no clear call; they are omitted. Not all results are given here. Unmarked numbers belong to inactive results. The call rests on the fitted dose curve; in most records, active means well fitted curve in the direction sought with a large enough effect; inconclusive means small, poorly fitted or top-dose-only effect, or effect the other way; inactive means no such curve, though single readings can be large or run the other way.
target: Cytochrome P450 2C9 (Homo sapiens) (UniProt P11712); assay: Cytochrome panel assay with activity outcomes; details: recombinant CYP, pro-luciferin dealkylation, luminescence, p450-cyp2c9; series mostly up to 57.1 µM; activity, negative = inhibition: at the top concentration
Sequence (P11712 whole entry, looked up): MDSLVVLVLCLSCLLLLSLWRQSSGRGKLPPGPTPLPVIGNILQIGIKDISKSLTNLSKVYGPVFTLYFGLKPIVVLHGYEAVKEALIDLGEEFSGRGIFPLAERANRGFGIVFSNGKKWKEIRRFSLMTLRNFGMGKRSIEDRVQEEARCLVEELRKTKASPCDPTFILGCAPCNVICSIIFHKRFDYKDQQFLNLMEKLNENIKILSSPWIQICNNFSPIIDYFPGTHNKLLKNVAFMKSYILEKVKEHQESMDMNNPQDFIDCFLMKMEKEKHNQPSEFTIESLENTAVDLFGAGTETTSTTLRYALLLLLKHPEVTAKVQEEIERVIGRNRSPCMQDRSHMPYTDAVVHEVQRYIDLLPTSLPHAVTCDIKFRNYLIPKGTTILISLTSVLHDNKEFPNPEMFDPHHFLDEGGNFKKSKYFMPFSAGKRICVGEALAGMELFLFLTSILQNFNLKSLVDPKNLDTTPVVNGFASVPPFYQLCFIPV
On the % scale 0 is the no-effect control and ±100 the full control effect.

Row | SMILES | AC50 | activity, negative = inhibition
1 | NC(=O)c1ccccc1-c1nc(-n2ccnc2)c2ccccc2n1 |  | 8.72% [at 2.29 µM]
2 | O=C(NCc1ccco1)c1ccc2c(=O)n(-c3ccccc3)c(=S)[nH]c2c1 |  | 9.67%
3 | Nc1ncnc2c1c(-c1ccc(Oc3ccccc3)cc1)cn2C1CCCC1 | 31.6 µM (active) | 
4 | CCN1CNC(=S)N(c2cc(C)ccc2C)C1 |  | 0.18%
5 | O=C(O)c1ccc(C(=O)Nc2cccc3ccccc23)c(C(=O)O)c1 |  | -2.72% [at 11.4 µM]
6 | COc1ccccc1-c1cncnc1Nc1ccc(F)cc1 |  | -21.5% [at 2.29 µM]
7 | COC(=O)[C@@H]1C[C@H]1[C@@H](NC(=O)c1cnccn1)c1ccccc1 |  | -6.71%
8 | O=C(CC1CCCCC1)N1CCC(c2nc(-c3ccc(S(=O)(=O)N4CCCC4)cc3)no2)CC1 | 7.94 µM (active) | 
9 | Cc1cc2nc3[nH]c4c(Cl)cc(Cl)cc4c3nc2cc1C |  | -11.6% [at 11.4 µM]
10 | CN(Cc1ccco1)c1ncncc1-c1ccoc1 |  | -8.69% [at 2.29 µM]
11 | CNCC[C@@H](Oc1ccccc1C)c1ccccc1 |  | 1.68%
12 | O=C(N/N=C/c1ccco1)c1ccc(Br)o1 |  | 16.9%
13 | CCOC(=O)c1cc2c(=O)n3ccccc3nc2n(CCCOC)c1=NC(=O)C(C)(C)C | 1.58 µM (active) | 
14 | COc1cccc(Nc2ncc3nc(C)c(=O)n(CCC#N)c3n2)c1 |  | -1.51%
15 | Nc1nc(Nc2ccccc2)nc2c1ncn2[C@@H]1O[C@@H](CO)[C@H](O)[C@H]1O | 0.794 µM (active) | 
16 | CCOC(=O)CCN1C(=O)[C@H]2[C@H]3[C@H](O)[C@H](O)C/C(=N/OC/C=C(\C)CCC=C(C)C)[C@@H]3CC[C@@H]2C1=O |  | 7.78% [at 11.4 µM]
17 | COc1ccc(NC2=NC(=S)N(c3ccc(C)cc3)C23CCCCC3)cc1 |  | 20.2%
18 | C[C@@]12C[C@H](O)[C@@H]3[C@H](CCC4=CC(=O)CC[C@]43C)[C@H]1CC[C@@H]2c1csc(N)n1 |  | 0.854% [at 11.4 µM]
19 | COc1ccc(Oc2ncc3ncc(=O)n(C)c3n2)cc1 |  | -23.5%
20 | COC(=O)[C@@]1(Cc2ccc(OC)cc2)[C@H]2c3cc(C(=O)N4CCCC4)n(CCc4c[nH]c5ccc(O)cc45)c3C[C@H]2CN1C(=O)c1ccccc1 | 3.16 µM (active) | 
21 | Cc1ccc(N=C/C(C(=O)C(F)(F)F)=C(\O)c2cccs2)cc1 | 3.55 µM (active) | 
22 | N#Cc1ccc(-c2ccc(F)cc2)nc1Oc1ccc(Cl)c(Cl)c1 |  | -18.5%
23 | CC1(C)[C@@H]2CC[C@]1(C)[C@@H](OC(=O)/C=C\c1ccccc1)C2 |  | -14.1% [at 11.4 µM]
24 | O=C(c1cc(C(F)(F)F)cc(C(F)(F)F)c1)N1CCC2(CC1)CN(c1ccncc1)C2 | 3.98 µM (active) | 
25 | CC(=O)COC(=O)CCc1nc2ccccc2[nH]c1=O |  | -22.1%
26 | Cc1sc(NC(=O)C2C3CCC(O3)C2C(=O)O)c(C(=O)OC(C)C)c1-c1ccc(Cl)cc1 (stereo unspecified) | 14.1 µM (active) | 
